Data published in PubChem BioAssay (NCI).
Several values for one entry are separate records, joined by “and”; a condition that tells them apart may be missing. Identical values can stand only once. About 83,000 compounds went through this panel and 20% of them were active in at least one assay; those are over-represented in the sample as a whole.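 96-well plates, one dose, 48 hours. Percent growth reported; active if below 10.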 Activity calls are given as the source filed them.

Legend:
Experiment in all cases: NCI-60 one-dose screen, 48 h (100 = growth as untreated, 0 = no growth, -100 = all killed)
[1] = system: SR leukemia; conditions: 10 µM unless noted
[2] = system: RPMI-8226 leukemia
[3] = system: OVCAR-8 ovarian
[4] = system: OVCAR-5 ovarian
[5] = system: OVCAR-4 ovarian
[6] = system: SK-OV-3 ovarian
[7] = system: IGROV1 ovarian
[8] = system: OVCAR-3 ovarian
[9] = system: NCI/ADR-RES ovarian
[10] = system: HS 578T breast; conditions: 10 µM

Measured: growth

CCO/C=C1\SC(=S)N(c2cccc(O)c2)C1=O
inactive: [1] 85% | [2]; 10 µM 94.6% | [3]; 10 µM 99.4% | [4]; 10 µM 97.8% | [5]; 10 µM 93.8% | [6]; 10 µM 91.9% | [7]; 10 µM 99.2% | [8]; 10 µM 102% | [9]; 10 µM 107%

COC(=O)C1=COC(C)C2C[n+]3ccc4c([nH]c5ccccc54)c3CC12 (stereo not given)
inactive: [1] 104% and 99.4% | [2]; 10 µM 93.9% and 95.8% | [3]; 10 µM 107% and 89.8% | [4]; 10 µM 105% and 94.7% | [5]; 10 µM 100% and 108% | [6]; 10 µM 114% and 83.8% | [7]; 10 µM 103% and 82.5% | [8]; 10 µM 104% and 97.4% | [9]; 10 µM 108% and 102%

CN(C)C(=S)SC(=S)N(C)C
inactive: [2]; 10 µM 62.7% | [3]; 10 µM 107% and 96.6% | [4]; 10 µM 106% and 108% | [5]; 10 µM 72.9% and 32.9% | [6]; 10 µM 115% and 110% | [7]; 10 µM 96.2% and 94.3% | [8]; 10 µM 98.8% and 96.2% | [9]; 10 µM 104% and 101%

CC1=CC(C)=Nc2ccc(Cl)cc2N1
inactive: [2]; 10 µM 102% | [3]; 10 µM 102% | [4]; 10 µM 112% | [5]; 10 µM 110% | [6]; 10 µM 98.7% | [7]; 10 µM 103% | [8]; 10 µM 102% | [10] 104% | [9]; 10 µM 102%

O=C(O)COc1ccc(OCC(=O)O)cc1
active: [2]; 10 µM -15.6%
inactive: [3]; 10 µM 13% | [4]; 10 µM 11% | [5]; 10 µM 21.4% | [6]; 10 µM 11.4% | [7]; 10 µM 27.4% | [8]; 10 µM 16.7% | [10] 20.9% | [9]; 10 µM 83.3%

CCC(C)(C)c1cc(O)c(C(C)(C)CC)cc1O
inactive: [1] 45.1% | [2]; 10 µM 22.3% | [3]; 10 µM 65.9% | [4]; 10 µM 49.2% | [5]; 10 µM 28% | [6]; 10 µM 57.2% | [7]; 10 µM 64.8% | [8]; 10 µM 37.2% | [10] 31.9% | [9]; 10 µM 39.2%

COc1cccc2c1C(=O)c1c(O)c3c(c(O)c1C2=O)C[C@@](O)(C(C)=O)C[C@@H]3OC1CC(N)C(O)C(C)O1 (stereo not given in full)
inactive: [9]; 10 µM 23.9%
active: [1] -25.4% | [2]; 10 µM -23.9% | [4]; 10 µM -12.3% | [5]; 10 µM -3.17% | [6]; 10 µM 5.5% | [7]; 10 µM -29% | [8]; 10 µM -1.56%

CCN1/C(=C/C=C/C=C/c2sc3ccccc3[n+]2CC)Sc2ccccc21
inactive: [10] 26.2% | [9]; 10 µM 55.9%
active: [2]; 10 µM -21.4% | [3]; 10 µM -65.6% | [4]; 10 µM 7.61% | [5]; 10 µM -42% | [6]; 10 µM -73.1% | [7]; 10 µM -62.9% | [8]; 10 µM -64.1%

OCC1OC(n2cnc3c(=S)nc[nH]c32)C(O)C1O (stereo not given)
inactive: [2]; 10 µM 108% and 31.6% | [3]; 10 µM 47.3% | [4]; 10 µM 57% and 85.1% | [5]; 10 µM 91.5% and 46.9% | [6]; 10 µM 113% | [7]; 10 µM 85.4% | [8]; 10 µM 113% and 47% | [10] 89.5% and 62.7% | [9]; 10 µM 102% and 46.5%

COc1cccc2c1C(=O)c1c(O)c3c(c(O)c1C2=O)C[C@@](O)(C(=O)CO)C[C@@H]3OC1CC(N)C(O)C(C)O1 (stereo not given in full)
active: [2]; 1 µM -15.7% | [2]; 10 µM -17.4% | [4]; 10 µM -59.3% | [7]; 10 µM -7.77% | [9]; 10 µM 4.94%
inactive: [2]; 0.0025 µM 101% | [2]; 2.5 µM 62.7% | [3]; 0.0025 µM 99.5% | [3]; 1 µM 36.6% | [3]; 2.5 µM 45% | [4]; 0.0025 µM 102% | [4]; 1 µM 84.4% | [4]; 2.5 µM 120% | [5]; 0.0025 µM 114% | [5]; 1 µM 68% | [5]; 2.5 µM 67.6% | [5]; 10 µM 14.1% | [6]; 0.0025 µM 95.6% | [6]; 1 µM 28.4% | [6]; 2.5 µM 43.4% | [6]; 10 µM 13.8% | [7]; 0.0025 µM 85.7% | [7]; 1 µM 19.9% | [7]; 2.5 µM 50% | [8]; 0.0025 µM 105% | [8]; 1 µM 81.8% | [8]; 10 µM 10.2% | [9]; 0.0025 µM 103% | [9]; 1 µM 104% | [9]; 2.5 µM 99%
